The results in this text go back to the supplement of paper PMC13380429.

Unmarked numbers belong to inactive results.

The experiment relates to Vero E6 infected with SARS-CoV-2. Briefly: inhibition of SARS-CoV-2 cytopathic effect; higher = more antiviral protection, active = above 15. The note with it: 8.33 nM; 48 h. (Protection from cytopathic effect is a common read-out in antiviral testing.)
`CC(C)NCC(O)COc1ccc(COCCOC(C)C)cc1` (stereo not drawn) [bisoprolol]: the “inhibition of SARS-CoV-2 cytopathic effect” value (shortened to “inhibition”) was -2.6%.

On to `CNC(=O)c1c(-c2ccc(F)cc2)oc2cc(N(CCO)S(C)(=O)=O)c(C3CC3)cc12` [nesbuvir], for which the “inhibition” value is 0.12%.

In the case of `COc1ccc(/C=C/C(=O)Nc2ccccc2C(=O)O)cc1OC` [tranilast], the “inhibition” value is -1.52%.

Take `CC(=O)Oc1cc(C(F)(F)F)ccc1C(=O)O` [triflusal]: the “inhibition” value is -0.53%.

For `CN(CCOc1ccc(C[C@H](Nc2ccccc2C(=O)c2ccccc2)C(=O)O)cc1)c1ccccn1`, the “inhibition” value is 2.86%.

Consider `CCc1c(C(=O)NCCc2ccc(N3CCCCC3)cc2)[nH]c2ccc(Cl)cc12`, for which the “inhibition” value was 2.93%.

Regarding `Cn1cc(-c2ccc3c(c2)CCN3C(=O)Cc2cccc(C(F)(F)F)c2)c2c(N)ncnc21`, the “inhibition” value was 0.68%.

`COc1ccc(CN2C(=O)C(=O)c3cc(OC(F)(F)F)ccc32)cc1`: the “inhibition” value was 1.14%.

For the compound `N#Cc1cc(F)cc(-c2nc(-c3ccc(F)cn3)no2)c1`, the “inhibition” value was 2.48%.

On to `O=C1NN(C(=O)Nc2ccc(Br)cc2)[C@@H](c2ccccc2)[C@@H]1c1ccccc1`, for which the “inhibition” value was 1.35%.

For the compound `CN1CCN(C(c2ccccc2)c2ccc(Cl)cc2)CC1` (stereo not drawn) [chlorcyclizine], the “inhibition” value was 1.4%.

With `COCC(=O)O[C@]1(CCN(C)CCCc2nc3ccccc3[nH]2)CCc2cc(F)ccc2[C@@H]1C(C)C` [mibefradil], the “inhibition” value was 0.22%.

Take `CNc1ccc([N+](=O)[O-])cc1-n1cnc(-c2ccc(C(F)(F)F)cc2)c1`: the “inhibition” value is 1.42%.
